# Only some compounds are listed: those with a hit (about 11% of all), similar ones and a draw of the others.
# AMA1-RON2 inh: AMA1-RON2 (P. falciparum) interaction inhibition; AlphaScreen AMA1-biotinylated RON2 peptide binding; 0.2% of 360,000 active; Potency, µM (titrated, usually from 58.2 µM), without a hit: at the highest dose activity change, negative = inhibition, usual class: inhibitors; AID 720542;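 note: 0% = vehicle wells and -100% = peptide control; nearly all actives have a fitted effect of over 45% in size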
#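 AMA1 (3D7) with his tag at 25 nM final met compounds first, then biotinylated RON2 peptide at 25 nM; detection used donor plus acceptor beads, 10 µg/mL apiece, read by AlphaScreen after 30 min at room temperature.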
# AmpC inh detg: blocks E. coli AmpC beta-lactamase in detergent assay. 0.041% of 370,000 active. Potency, µM (doses to about 114 µM), for inactives: at the highest dose activity change, negative = inhibition, most hits filed as inhibitors. AmpC hydrolysis of nitrocefin, absorbance 480 nm, 0.01% Triton;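 note: 0% = no-compound wells and -100% = no-enzyme wells; nearly all actives have a fitted effect of over 25% in size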
# Target sequence (P00811 whole entry, looked up): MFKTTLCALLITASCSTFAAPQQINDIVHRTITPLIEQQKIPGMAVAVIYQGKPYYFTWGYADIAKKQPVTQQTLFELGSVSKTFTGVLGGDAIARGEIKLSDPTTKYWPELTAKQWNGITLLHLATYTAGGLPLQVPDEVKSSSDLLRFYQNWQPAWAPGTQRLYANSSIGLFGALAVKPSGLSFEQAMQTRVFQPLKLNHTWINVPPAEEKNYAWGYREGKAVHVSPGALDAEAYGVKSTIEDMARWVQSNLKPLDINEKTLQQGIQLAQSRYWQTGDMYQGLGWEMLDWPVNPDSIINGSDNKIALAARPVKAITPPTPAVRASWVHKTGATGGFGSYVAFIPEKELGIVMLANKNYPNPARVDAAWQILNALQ
#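 AmpC (5.3 nM in the dispensed reagent) in 20 mM phosphate pH 7.0 with 0.01% (detergent screen) or 0.0001% Triton X-100 was preincubated with compounds for 15 min at room temperature. Nitrocefin was then added from an 800 uM solution, and hydrolysis was followed at 480 nm.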
# Pf growth 96h: P. falciparum growth inhibition at 96 hours. P. falciparum luciferase reporter growth, 96 h. Potency, µM (titrated, usually from 28.7 µM), for the others: top-dose activity change, negative = inhibition, most hits filed as inhibitors. 6.9% of 320,000 active
#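 Plates of compound plus infected erythrocytes (2% hematocrit, 0.05% parasitemia final) incubate 96 hours, 37 C, 5% CO2. Detection reagent added; reduced luminescence from the parasites' luciferase reporter flags inhibition.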
# AmpC no deterg: inhibitors of E. coli AmpC beta-lactamase without detergent | P00811 | AmpC nitrocefin hydrolysis, absorbance 480 nm, 0.0001% Triton | Potency, µM (doses to about 57.1 µM), for inactives: at the highest dose activity change, negative = inhibition, most hits filed as inhibitors | 0.52% of 330,000 active;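 note: plate controls were no compound for no effect and no enzyme for full effect; nearly all actives have a fitted effect of over 20% in size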
#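 20 mM phosphate pH 7.0 + 0.01% (detergent screen) or 0.0001% Triton X-100; 5.3 nM AmpC reagent; cpd preinc 15 min RT; nitrocefin (800 uM stock) to start; A480 q20 s × 4 min; Activity was normalised to no-enzyme and no-compound control wells.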
# HCV inh: inhibitors of hepatitis C virus infection; Huh7.5.1 HCVcc-Cre infection, luciferase reporter, 44 h; Potency, µM (doses to about 41.8 µM), for inactives: top-dose activity change, negative = inhibition, most hits filed as inhibitors; 3.4% of 340,000 active
#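 Cells (1,000/well) were plated 4 h before compound, then infected with HCVcc-Cre virus (~0.5 moi). After 44 h further culture, infection was read as luciferase luminescence following a 15 min substrate incubation at room temperature.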
# Pf growth 48h: P. falciparum growth inhibition at 48 hours (one generation). P. falciparum luciferase growth in erythrocytes, 48 h. Potency, µM (top dose mostly 28.7 µM), inactives show at the top dose activity change, negative = inhibition, usual class: inhibitors. 5.9% of 310,000 active. AID 504832
#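 Cell-based growth assay: transgenic P. falciparum expressing firefly luciferase, cultured in red cells within RPMI 1640 containing 0.5% w/v Albumax, 24 mM bicarbonate and gentamycin. A drop in luciferase activity indicates inhibition.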
# * = called active by the depositor; i = inactive; ? = inconclusive; / = no result given; [ ] = remark or other dose. Calls come from the whole dose curve; as a rule, active = well fitted curve in the direction sought with a large enough effect; inconclusive = small, poorly fitted or top-dose-only effect, or another doubt; inactive = no such curve, though single readings can be large; an effect the other way counts as inactive or inconclusive. Unless noted, % is set by controls: 0 for no effect and ±100 for the full control effect; potency is the fitted concentration of half-maximal effect.
SMILES,AMA1-RON2 inh,AmpC inh detg,Pf growth 96h,AmpC no deterg,HCV inh,Pf growth 48h
Cc1ccc(S(=O)(=O)CC(=O)N2CCN(c3nc4c(F)cccc4s3)CC2)cc1,/,0.7%,/,/,/,/
O=C(Nc1ccc2nc(SCCOc3ccccc3Cl)sc2c1)c1cccs1,/,5.9%,/,/,/,/
CCCCCC(=O)Nc1nc(C)c(-c2csc(Nc3ccccc3OCC)n2)s1,21.5%,4.6%,?,-31.5%,3.7%,?
CCOC(=O)c1c(C)[nH]c(CCC(=O)NCc2cc(Br)ccc2OC)c1C,/,-2.8%,/,/,/,/
Fc1ccc(CN2CCCN(Cc3nc(-c4ccc5c(c4)OCO5)no3)CC2)cc1,-12.5%,6.9%,10.1%,63.2%,-14.1%,-13.1%
Cn1c(=O)c2c(nc(CN3CCN(c4ccccc4)CC3)n2Cc2ccccc2F)n(C)c1=O,/,-8.7%,/,143.1%,/,-17.3%
O=C(COC(=O)c1ccccc1C(=O)OCC(=O)NCCc1c[nH]c2ccccc12)NCCc1c[nH]c2ccccc12,?,?,11.7µM*,-18.2%,?,9.28µM*
CN(/N=C/c1ccco1)C1=NS(=O)(=O)c2ccccc21,-8.3%,6.8%,21.9%,-20.3%,-7.6%,-3.2%
CCn1nc(C)c(CNC(=O)c2cc(COc3ccc(C)nc3)on2)c1C,-2.1%,-5.9%,0.2%,0.0%,11.2µM*,-4.2%
Cc1ccc2c(c1)N(C(=O)CCC(=O)NCc1ccccc1Cl)CC(C)O2 (stereo unspecified),/,-6.3%,/,/,/,/
CCOC(=O)C1CCN(C(C(=O)NC2CCCC2)c2ccc(C)cc2)CC1 (stereo unspecified),1.9%,?,10.4µM*,85.1%,-7.1%,/
CC(C)=CCC/C(C)=C/CC(C)(C)CNCCN1CCNCC1,/,1.4%,4.65µM*,82.3%,/,4.65µM*
O=C(NC1CCCCC1)c1ccc2c(c1)N(Cc1ccc(Cl)cc1)C(=O)c1ccccc1S2(=O)=O,/,17.7%,/,/,/,/
CC1CC(C)CN(C(C)C(=O)Nc2cc(S(=O)(=O)N3CCCCC3)ccc2Cl)C1 (stereo unspecified),-21.5%,/,/,-14.0%,14.3%,/
CCN(c1ccccc1)S(=O)(=O)c1ccc(C(=O)Nc2nnc(COC)o2)cc1,-3.1%,0.1%,?,-26.6%,?,?
CCn1c(SCC(=O)n2c(C)c(C)c3ccccc32)nnc1-c1ccco1,-12.9%,5.6%,6.57µM*,-8.6%,0.4%,4.1%
FC(F)Sc1nc(-c2ccccc2)c(-c2ccccc2)n1C(F)F,-27.7%,4.7%,3.29µM*,-11.7%,2.0%,-3.3%
Cc1ccc(-n2ncc3c(NCCc4ccccc4)ncnc32)cc1,/,-1.7%,/,/,/,/
CN=c1scc(-c2ccco2)n1/N=C/c1ccc(O)c(O)c1,-12.0%,4.2%,-92.1%,-43.5%,2.51µM*,-35.1%
COc1ccc(Br)cc1C(=O)Nc1cccc(NC(=O)c2ccco2)c1,3.2%,?,-26.6%,-16.2%,?,-17.4%
CCc1ccccc1NC(=O)N1CCN(c2nnc(C)c3c(C)n(-c4ccccc4)nc23)CC1,/,3.9%,/,/,/,/
Cc1ccc(Cn2ncc3c(N4CCN(C)CC4)ncnc32)cc1,13.3%,2.8%,7.38µM*,65.8%,?,-11.9%
Nc1nonc1C(=O)NCCNCc1ccc(Cl)c(Cl)c1,/,1.6%,/,/,/,/
COc1ccc2c(c1)c(C(=O)CNc1nc(C)cs1)c(C)n2C,?,-7.7%,2.94µM*,35.1%,?,?
Cc1ccc(S(=O)(=O)/N=C(/c2ccccc2)N2CCOCC2)cc1,4.6%,1.4%,-18.2%,0.5%,-4.5%,10.4%
SMILES,AMA1-RON2 inh,AmpC inh detg,Pf growth 96h,AmpC no deterg,HCV inh,Pf growth 48h
CC(=O)Nc1cccc(C(=O)OCC(=O)NCc2ccc(F)cc2)c1,-3.7%,?,32.5%,-19.4%,-16.1%,13.1µM*
Clc1ccc(CNC2CCN(Cc3ccccc3)CC2)cc1,3.0%,-16.1%,?,-4.9%,8.91µM*,4.15µM*
CCc1noc(C)c1C(=O)Nc1ccc(S(=O)(=O)N2CCCCC2)cc1,8.4%,-13.2%,?,-20.9%,?,?
CC(=O)C1=C(C)NC(SCC(=O)c2ccc(C)cc2)=C(C#N)C1c1ccco1 (stereo unspecified),/,?,6.57µM*,-12.0%,7.08µM*,9.28µM*
OCC1(Cc2ccccc2C(F)(F)F)CCN(Cc2ccc3c(c2)CCO3)CC1,14.2%,8.9%,?,46.5%,9.4%,11.7µM*
COc1ccc(-c2cc(C(F)(F)F)nc(N3CCCCC3)n2)cc1OC,-13.1%,4.0%,75.4%,-3.1%,-26.6%,3.29µM*
Cc1cc(Nc2ccc3c(c2)OCCO3)c2cc(Cl)ccc2n1,-8.4%,-19.4%,246.5%,-11.6%,?,7.38µM*
CCCC(=O)OCCNc1cc(Sc2nc3ccccc3[nH]2)c2nonc2c1[N+](=O)[O-],-24.6%,?,122.8%,12.6µM*,?,?
Cc1ccc(O)c(C(=O)c2cc(C(=O)NCCc3ccccc3)c(=O)n(CCc3ccccc3)c2)c1,-24.4%,-6.5%,1.47µM*,-39.3%,?,1.85µM*
CC(C)(C)c1ccc(C(=O)N2CCN(c3nc4ccccc4o3)CC2)cc1,-4.3%,?,10.5%,-5.1%,10µM*,/
O=C(O)CC1CC(O)CCC1=O (stereo unspecified),15.7%,/,/,/,/,/
O=[N+]([O-])c1ccc2c(c1)nc1n2CCCCC1,-12.0%,-2.6%,13.7%,-26.9%,-10.8%,30.4%
C/C(=N\O)c1sc(-c2ccccc2)nc1C,-4.7%,-4.0%,i,-29.1%,9.7%,478.1%
COc1ccc(C2CC(=O)c3cnc(NC(=O)c4cccc(OC)c4)nc3C2)cc1 (stereo unspecified),4.7%,-1.1%,?,-4.0%,?,?
OC(CN1CCCCC1)CN(c1ccccc1)c1ccccc1 (stereo unspecified),-17.3%,-4.4%,9.28µM*,1.6%,-4.8%,/
COc1ccc(CCNC(=O)c2ccc3c(c2)N=C(C)c2ccccc2S3)cc1OC,/,19.7%,/,/,/,/
O=C(NNc1ccccc1[N+](=O)[O-])Nc1ccc(Cl)c(Cl)c1,-8.1%,-14.6%,?,25.1µM*,?,-5.2%
CC1=NN(C(N)=S)C(=O)C1N=Nc1cccc(C)c1 (stereo unspecified),104.5%,-4.2%,?,-5.1%,-28.1%,11.7µM*
c1ccc(-c2nc3ccccn3c2-c2ccccc2)cc1,-17.9%,/,/,/,?,/
COC(=O)c1ccc(C(=O)OC)c(NC(=O)c2cc3nc(-c4ccc(C)cc4)cc(C(F)(F)F)n3n2)c1,/,1.0%,/,/,/,/
COc1ccc(-c2cn3c(n2)sc2cc(C(=O)Nc4ccc(F)cc4Cl)ccc23)cc1,/,16.6%,/,/,/,/

# Source: PubChem (National Center for Advancing Translational Sciences (NCATS))
